Source: PubChem BioAssay
Sfp PPTase inh = blocks B. subtilis Sfp PPTase activity; Q9F4F7; Biochemical Sfp PPTase activity, qHTS; Potency, µM, for inactives: largest response in the series, negative = inhibition, most hits filed as inhibitors; 310,000 compounds, 3.5% hits;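 note: the enzyme is Sfp with the accession as filed and its product quenches rhodamine fluorescence; 0% = enzyme reaction without inhibitor and -100% = no enzyme wells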
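After 15 min at room temperature with compound, 15 nM Sfp received 5 uM rhodamine-CoA plus 12.5 uM BHQ-2-ybbR (50 mM Hepes pH 7.6, 10 mM MgCl2). Rate came from the fluorescence difference over 30 min, ex 525/em 598 nm.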
GLS inhibitor = inhibitors of human glutaminase (GLS); GLS enzymatic activity, qHTS titration; O94925; Potency, µM (highest dose often 45.5 µM), inactives show top-dose activity change, negative = inhibition, actives largely listed as inhibitors; 410,000 compounds, 0.21% hits
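Glutamate formation by hKGA was monitored fluorometrically using coupled glutamate oxidase, HRP and Amplex Red. Substrate was added as 1 mM L-glutamine solution; incubation was 30 min at RT after an initial read.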
TrxR1 substrate = rat thioredoxin reductase 1 substrate activity | O89049 | purified TrxR1 substrate turnover, NADPH consumption readout | Potency, µM (highest dose often 114 µM), for the others: top-dose activity change, negative = substrate turnover | 390,000 compounds, 0.01% hits; note: nearly all actives have a fitted effect of over 50% in size
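Rat TrxR1, dispensed at 90 nM, was prereduced with 400 uM NADPH (final) for 5 min at ~22 deg C, then incubated with compound 15 min before 400 uM selenite. A first-read NADPH fluorescence drop versus no-compound background flagged substrates.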
rTrxR1 inhibitor = rat TrxR1 inhibition; O89049; recombinant rTrxR1, NADPH fluorescence consumption, selenite substrate; Potency, µM (doses to about 114 µM), for inactives: at the highest dose activity change, negative = inhibition, actives largely listed as inhibitors; 390,000 compounds, 1% hits; note: nearly all actives have a fitted effect of over 65% in size
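Rat TrxR1 (90 nM in the dispensed reagent) was pre-reduced with 400 uM NADPH for 5 min at room temperature, then incubated with compound for 15 min. After 400 uM selenite was added, NADPH fluorescence (Ex 340/Em 450 nm) was followed for 8 min.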
GCN5L2 inh = blocks human GCN5L2 histone acetyltransferase; GCN5L2 HAT assay, ThioGlo1 CoA-SH fluorescence; Potency, µM (titrated, usually from 58.9 µM), for inactives: at the highest dose activity change, negative = inhibition, hits mostly inhibitors; 390,000 compounds, 0.21% hits; AID 504327
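ThioGlo1-coupled HAT assay: 20nM GCN5L2, 70uM acetyl-CoA, 75uM H3(1-25) peptide, pH 7.5. Fluorescence read at 340/540nm at start and after 20 min at room temperature.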
VDR inhibitor = inhibitors of human vitamin D receptor | VDR-SRC2-3 peptide fluorescence polarization, 2 h | AID 504847 | 400,000 compounds, 0.93% hits | P11473 | Potency, µM, without a hit: max response, negative = inhibition, hits mostly inhibitors
Target sequence (P11473 whole entry, looked up): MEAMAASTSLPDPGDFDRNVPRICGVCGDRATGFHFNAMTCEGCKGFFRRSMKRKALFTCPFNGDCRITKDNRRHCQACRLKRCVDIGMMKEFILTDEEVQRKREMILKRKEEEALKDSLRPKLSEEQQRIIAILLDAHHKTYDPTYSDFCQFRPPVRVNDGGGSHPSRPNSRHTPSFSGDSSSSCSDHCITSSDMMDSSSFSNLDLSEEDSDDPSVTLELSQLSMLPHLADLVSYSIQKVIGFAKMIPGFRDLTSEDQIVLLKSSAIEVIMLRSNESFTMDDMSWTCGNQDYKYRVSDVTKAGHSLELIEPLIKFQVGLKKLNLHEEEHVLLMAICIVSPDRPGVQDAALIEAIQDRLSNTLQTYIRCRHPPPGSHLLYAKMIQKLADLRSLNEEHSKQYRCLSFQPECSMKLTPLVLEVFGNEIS
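The screen uses fluorescence polarization to detect compounds that interfere with recruitment of the SRC2-3 coactivator peptide to VDR; plates are read after 2 h at room temperature.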
The depositor's hits bear a star; ? = inconclusive; / = no result given; [ ] = dose if it differs, or a comment. Hits are enriched below; roughly 3.8% of the tested compounds scored in any of these assays. Calls come from the whole dose curve; as a rule, active = well fitted curve in the direction sought with a large enough effect; inconclusive = small, poorly fitted or top-dose-only effect, or another doubt; inactive = no such curve, though single readings can be large; an effect the other way counts as inactive or inconclusive. Unless noted, % is set by controls: 0 for no effect and ±100 for the full control effect; potency is the fitted concentration of half-maximal effect.

SMILES	Sfp PPTase inh	GLS inhibitor	TrxR1 substrate	rTrxR1 inhibitor	GCN5L2 inh	VDR inhibitor
CCOC(=O)c1ccc(-n2c(CN3CCOCC3)nc3ccc([N+](=O)[O-])cc3c2=O)cc1	-28.5%	-1.9%	3.0%	0.8%	-10.0%	-0.2%
CCOC(=O)/C(=C\c1cccnc1)C(=O)c1cc(C(C)=O)c(Nc2ccccc2)s1	39.8µM*	-9.5%	-5.9%	3.16µM*	-3.2%	7.94µM*
COc1cc(-c2cc(=O)c3c(O)c(OC)c(OC)cc3o2)cc(OC)c1O	13.0%	?	-0.3%	-3.8%	-20.8%	11.0%
COC(=O)c1c(C)oc(C)c1S(=O)(=O)N(C)C1CCCCC1	2.7%	2.4%	1.3%	15.8µM*	-0.3%	7.2%
O=C(O)Cn1cnc2c(=S)nc[nH]c21	8.91µM*	-11.9%	-0.2%	-21.0%	-1.6%	-11.0%
NC(=O)c1c(NC(=O)c2ccco2)sc2c1CCC2	-7.7%	-2.5%	2.9%	-13.4%	-8.1%[0.501 µM]	15.0%
CC(=O)c1cccc(N(C(=O)Cn2nnc3ccccc32)C(C(=O)NC2CCCCC2)c2cn(C)nc2C)c1 (configuration not stated)	7.0%	7.94µM*	6.5%	18.2%	-1.1%	-7.6%
NS(=O)(=O)c1ccc(CNC(=S)Nc2ccc(F)c(Cl)c2)cc1	-12.5%	5.3%	0.9%[57.1 µM]	-10.1%[57.1 µM]	-1.4%	12.7%
Cc1ccc2c(c1)sc1nc(=O)n(-c3ccccc3)c(=O)n12	-14.8%	-6.5%	1.6%	11.6%	-0.2%	5.4%
COc1ccc(/C=N/Nc2ccccn2)cc1OC	56.2µM*	20.0%	-2.9%	10.5%	-6.5%	-12.1%
Nc1ccc(N2CCCCCC2)cc1	8.91µM*	/	/	/	-6.3%	/
COc1ccc(N2C(=O)CC(N3CCN(c4ccc(S(C)(=O)=O)cc4)CC3)C2=O)cc1 (configuration not stated)	15.0%	0.6%	8.8%	15.8µM*	-1.0%	-8.5%
Cc1nc(N)sc1-c1csc(Nc2cc(N(C)C)ccc2Cl)n1	/	3.3%	/	/	/	/
COc1ccc2c(c1)c(/C=N/Nc1nc3ccccc3[nH]1)c(C)n2C	11.2µM*	-4.4%	14.6%	41.1%	-1.3%	-5.8%
CCOC(=O)c1csc(N/N=C2\CCc3ccccc32)n1	-14.8%	-4.1%	2.2%	10.1%	9.9%	5.3%
COC(=O)c1ccc(/C=C(\C#N)C(=O)NC(C)c2ccccc2)cc1 (configuration not stated)	31.6µM*	0.8%	-16.7%	22.4µM*	-4.1%	?
Cc1ccc(C2C(C#N)=C(N)Oc3c2sc2ccccc32)o1 (configuration not stated)	56.2µM*	/	/	/	-21.3%	/
O=c1[nH]c(=S)[nH]c2scc(-c3ccc(Br)cc3)c12	/	0.6%	14.9%[57.1 µM]	-41.6%	/	-12.8%
O=c1c2c3c(sc2n(CCN2CCOCC2)c(=O)n1Cc1ccco1)CCCCC3	44.7µM*	-0.7%	-3.2%	-27.5%	-5.9%	28.4%
Cc1ccc(NCC(=O)c2ccc([N+](=O)[O-])cc2)cc1	20µM*	-1.1%	-0.5%	17.6%[57.1 µM]	-3.3%	?
O=C(O)c1ccc(N2CC3CC(C2)c2cccc(=O)n2C3)c(NC(=S)Nc2ccc(Cl)cc2Cl)c1 (configuration not stated)	50.1µM*	-3.6%	-8.7%	?	-17.0%	?
Cc1cccc(C)c1NC(=O)C1CCCN1S(=O)(=O)c1ccc2c(c1)n(C)c(=O)c(=O)n2C (configuration not stated)	14.2%	2.7%	13.2%[57.1 µM]	13.6%[57.1 µM]	-12.0%	-8.0%
CC1(C(=O)NS(=O)(=O)c2ccc(Cl)cc2)CCN1C(=O)CCC1CCCC1 (configuration not stated)	/	16.4%	/	/	/	/
Cn1cc(SCC(=O)Nc2nccs2)c2ccccc21	-8.4%	-2.0%	-0.3%[57.1 µM]	15.7%[57.1 µM]	-25.0%	-16.6%
CCOc1cc(N2CCOCC2)c(OCC)cc1NC(=O)CSc1ccccc1C(=O)O	/	31.8%	0.5%	11.9%	-3.7%	15.9%
SMILES	Sfp PPTase inh	GLS inhibitor	TrxR1 substrate	rTrxR1 inhibitor	GCN5L2 inh	VDR inhibitor
Cc1ccc(-n2ncc(C(=O)NCCN3CCN(C)CC3)c2C2CCN(C(=O)OC(C)(C)C)CC2)c(C)c1	/	-7.7%	-7.0%	1.0%	-13.0%	0.9%
CCCC(=O)Nc1ccc(C(=O)Nc2cc(C(F)(F)F)ccc2Cl)cc1	7.9%	-1.0%	1.3%	5.6%	37.8%	22.7%
CCOCc1nnc(NC(=O)c2cc(Cl)ccc2OC)s1	35.5µM*	-9.4%	1.6%	0.7%	-2.1%	1.8%
COCC(C)NC(=O)c1ccc(CN2CCc3ccccc3C2)cc1 (configuration not stated)	-9.8%	-2.5%	-8.2%	1.7%	-8.2%	-3.1%
CC(C)(C)N=C1NN=C(c2ccc(Cl)cc2)CS1	1.3%	1.7%	-5.0%	-4.4%	-2.8%	-16.1%
Cc1ccc(S(=O)(=O)N2C[C@H]3C(=O)C[C@@H](c4ccccc4)N(S(=O)(=O)c4cccc(C)c4)[C@H]3C[C@H]2c2ccccc2)cc1	/	10.6%	/	/	/	/
Cc1ccc(/C=C/C(=O)NCc2cccs2)o1	10µM*	7.7%	-5.5%[57.1 µM]	?	-5.5%	-8.2%
O=C(CCCC(=O)c1ccccc1)NCc1ccccc1	4.1%	-4.6%	3.9%	12.4%	-0.5%	-20.6%
COc1ccc(OC)c(C2C(C#N)=C(N)Oc3c2c(C)nn3-c2cccc(Cl)c2)c1 (configuration not stated)	-2.1%	68.2%	-7.3%	-23.4%	-10.2%	-8.4%
COC(=O)c1c(C)oc(C)c1S(=O)(=O)NCC1CC1	-4.2%	-10.7%	8.8%[57.1 µM]	9.3%[57.1 µM]	-7.5%	14.7%
O=C(/C=C/Nc1ccccc1)C(F)(F)F	2.1%	3.1%	9.0%[57.1 µM]	8.7%[57.1 µM]	10.8%	?
O=C(Nc1c(-c2ccccc2)nc2ccccn12)c1ccccc1F	4.3%	4.7%	0.9%	21.3%	0.6%	-19.5%
CC(=O)N1CC[n+]2c(-c3ccc(Cl)cc3)csc21	?	54.6%	-15.0%	32.1%	-7.9%	20µM*
Cc1noc(C)c1C(=O)Nc1sc2c(c1C(N)=O)CCCCC2	44.7µM*	-0.4%	3.7%	2.7%	-11.3%	-3.4%
O=C1CC(C(=O)N2CCN(c3ccccc3O)CC2)CN1Cc1ccccc1 (configuration not stated)	/	5.01µM*	-2.5%	-1.4%	0.9%	-17.1%
CCn1nc(C(=O)OCC(=O)Nc2ncc(Cl)c(C)c2Cl)c2ccccc2c1=O	1.9%	-10.4%	9.9%	13.0%	-20.3%	-17.3%
C=CCn1c(C)cc(C2=NNC(=Nc3ccc(C)cc3)SC2)c1C	79.4µM*	14.2%	-3.2%[57.1 µM]	-1.4%[57.1 µM]	0.5%	8.9%
Cc1cccc(C)c1NC(=O)CSc1nnnn1C	12.1%	0.0%	5.0%	6.5%	-0.7%	8.1%
O=C1C(=O)N(Cc2cccnc2)C(c2cccc([N+](=O)[O-])c2)/C1=C(/O)c1ccc2c(c1)OCO2 (configuration not stated)	12.1%	1.9%	-15.0%	?	-22.2%	-7.5%
